Results filed as inconclusive are left out. Calls of active or inactive are those of the source. Unless noted, calls come from the whole dose curve; as a rule, active = well fitted curve in the direction sought with a large enough effect; inconclusive = small, poorly fitted or top-dose-only effect, or another doubt; inactive = no such curve, though single readings can be large; an effect the other way counts as inactive or inconclusive.

Consider 4 compounds from PubChem BioAssay (NCATS).

Experiment [1] concerns the target Luciferin 4-monooxygenase (Photinus pyralis) (UniProt P08659). As to the kind of experiment: Biochemical firefly luciferase enzyme assay for NPC (AID 624030).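 Note: purified P. pyralis luciferase at 10 nM with luciferin and ATP substrate; 0% = DMSO and -100% = full luciferase inhibition by PTC124 control; nearly all actives have a fitted effect of over 70% in size.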 In outline:
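Purified P. pyralis luciferase at 10 nM in 50 mM Tris Acetate (final), luminescence read within 5 minutes of enzyme addition to compounds. Activity normalised to PTC124 versus DMSO; concentration-response curves classed by r2, magnitude and activity.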

Experiment [2] in a line: P-glycoprotein substrates identified in KB-8-5-11 adenocarcinoma cell line, qHTS therapeutic library screen (AID 1346987). Note: nearly all actives have a fitted effect of over 65% in size. Note: potency is the fitted concentration of half-maximal effect. The procedure, abridged: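 Compounds are pinned in dose-response onto KB-8-5-11 cells (500 cells/well, colchicine-free medium) and left 72 h at 37 degree C. CellTiter-Glo luminescence then yields AC50 values.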
For another experiment, the system named is KB-3-1. As to the kind of experiment: Cytotoxic Profiling of Annotated Libraries Using Quantitative High-Throughput Screening (AID 1296008). For max response: % is set by controls: 0 for no effect and ±100 for the full control effect. Note: nearly all actives have a fitted effect of over 60% in size. Note: potency is the fitted concentration of half-maximal effect. The conditions noted are these: Five cell lines viability, CellTiter-Glo ATP luminescence, 48-72 h; max response: stronger effect = lower value. The procedure, abridged:
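Cells exposed to compounds for 48 or 72 hr at 37 degrees Celsius. Viability read as ATP-coupled luminescence with CellTiter-Glo after 10 min at room temperature.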

In another experiment the test system is astro. In words: Drug repurposing screens with cells derived from glioblastoma tumor samples (AID 1345199). Note: nearly all actives have a fitted effect of over 40% in size. Note: potency is the fitted concentration of half-maximal effect. The conditions noted are these: viability, ATP luminescence, 48 h; series mostly up to 45.9 µM. In outline:
(§1)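 Primary testing used CD133+ neurospheres from four GBM patients, seven concentrations, 48 h exposure and ATP-based viability; confirmation added three slower-growing patient lines.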

The nature of experiment [3]: qHTS Assay for Identifying Gametocytocidal Compounds (AID 743244).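 Note: % is set by controls: 0 for no effect and ±100 for the full control effect; actives lower the fluorescent signal which means gametocytes are killed.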 The conditions noted are these: P. falciparum 3D7 stage III-V gametocytes, alamarBlue, 72 h; max response: stronger effect = lower value. The procedure, abridged:
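Stage III–V gametocytes of P. falciparum 3D7 were seeded at 20,000 cells/well onto pre-dispensed compounds. After 72 h, 37 °C, 5% CO2, alamarBlue was added for another 24 h.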

Experiment [4] can be described thus: Drug repurposing screens with cells derived from glioblastoma tumor samples (AID 1345199). Note: nearly all actives have a fitted effect of over 40% in size. Note: potency is the fitted concentration of half-maximal effect. The conditions noted are these: GBM patient neurospheres viability, ATP luminescence, 48 h; Potency: tumour line A; series mostly up to 45.9 µM. In outline:
as §1

A short description of experiment [5]: Primary qHTS for Huh7 cytotoxicity: counterscreen for inhibitors of MERS-S pseudotyped particle cell entry (AID 1479147; calls by dose curve; note: % is set by controls: 0 for no effect and ±100 for the full control effect). To be noted: outcome: dose series up to 57.1 µM unless noted. For orientation: Quantitative high-throughput screening tests each substance at several concentrations.
The nature of experiment [6]: Primary qHTS for inhibitors of MERS-S pseudo-typed particle cell entry (AID 1479149; calls by dose curve; note: nearly all actives have a fitted effect of over 60% in size).
Experiment [7] is described as follows: Primary qHTS for Vero E6 cytotoxicity: counterscreen for inhibitors of SARS-S pseudo-typed particle cell entry (AID 1479150; calls by dose curve; note: % is set by controls: 0 for no effect and ±100 for the full control effect). To be noted: outcome: dose series up to 57.1 µM unless noted.
Experiment [8] in a line: Cytotoxicity counterscreen for inhibitors of SARS-CoV-2 cell entry (AID 1645845; calls by dose curve; note: % is set by controls: 0 for no effect and ±100 for the full control effect; nearly all actives have a fitted effect of over 50% in size). The procedure, abridged:
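Counterscreen run in the same HEK293-ACE2 line as the pseudotyped-particle entry assay, without particles. Viability after 48 h at 37 C was read as ATP luminescence, scaled between cell-containing and cell-free wells.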
A general note: A counterscreen serves to expose hits that act by an unwanted route or on another target.

Experiment [9] is described as follows: Primary qHTS to identify inhibitors of SARS-CoV-2 cell entry (AID 1645846; calls by dose curve; note: nearly all actives have a fitted effect of over 45% in size). The conditions noted are these: activity change, negative = inhibition: at 57.1 µM (top of the series) unless noted. The procedure, abridged: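 Entry measured by luciferase signal 48 h after adding SARS-CoV-2-S pseudotyped MLV particles to HEK293-ACE2 cells preincubated 1 h with compounds. Normalisation: bald particles and spike particles.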

For experiment [10], the target named is Phospholipid hydroperoxide glutathione peroxidase GPX4 (Homo sapiens) (UniProt P36969). In words: Primary qHTS Assay for Inhibitors of Recombinant Selenoprotein Glutathione Peroxidase 4 (GPX4) (AID 1845192). Note: nearly all actives have a fitted effect of over 65% in size. The procedure, abridged:
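Steps: GPX4 plus compound, 30 min RT; add GR/GSH/NADPH master mix; start with cumene hydroperoxide; read 340/450 nm fluorescence at 0 and 15 min. Finals were 200 nM GPX4, 1 mM GSH, 0.5 mM CHP, 0.5 mM NADPH, 100 nM GR.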

Luciferin 4-monooxygenase (Photinus pyralis), sequence (P08659 whole entry, looked up): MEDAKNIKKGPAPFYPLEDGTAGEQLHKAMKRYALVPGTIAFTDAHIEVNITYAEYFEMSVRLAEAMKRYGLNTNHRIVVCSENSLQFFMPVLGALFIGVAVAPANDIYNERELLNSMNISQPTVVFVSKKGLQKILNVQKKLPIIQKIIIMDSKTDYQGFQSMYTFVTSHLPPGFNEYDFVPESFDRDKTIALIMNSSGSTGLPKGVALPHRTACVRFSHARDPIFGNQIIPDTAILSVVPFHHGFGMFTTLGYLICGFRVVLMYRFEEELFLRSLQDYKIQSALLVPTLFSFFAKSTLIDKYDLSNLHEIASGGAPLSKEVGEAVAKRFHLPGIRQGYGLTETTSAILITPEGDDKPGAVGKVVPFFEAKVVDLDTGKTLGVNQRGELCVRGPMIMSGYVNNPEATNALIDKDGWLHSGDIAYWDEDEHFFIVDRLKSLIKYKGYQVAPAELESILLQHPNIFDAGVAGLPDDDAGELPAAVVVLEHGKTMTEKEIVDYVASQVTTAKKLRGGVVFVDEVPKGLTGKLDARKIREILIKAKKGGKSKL
Phospholipid hydroperoxide glutathione peroxidase GPX4 (Homo sapiens), sequence (P36969 whole entry, looked up): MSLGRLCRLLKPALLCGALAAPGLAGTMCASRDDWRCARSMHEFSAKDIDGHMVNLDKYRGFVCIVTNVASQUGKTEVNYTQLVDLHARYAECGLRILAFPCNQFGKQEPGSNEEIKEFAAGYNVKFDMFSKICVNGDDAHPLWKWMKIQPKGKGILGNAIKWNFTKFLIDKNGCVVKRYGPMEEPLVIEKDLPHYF

Consider `CCCSc1cc(OC)c(CCN)cc1OC`, for which the Potency result in [1] is “inactive”. Also, the Potency was 20 µM (active) in [2], 17.8 µM (active) with KB-3-1 and 31.6 µM (active) in the experiment with astro.
With `CC(N)Cc1ccc2c(c1)OCO2` (configuration not stated), the Potency entry (in [1]; in experiment [2]; in [4]; with astro) was “inactive” throughout. Moreover, the max response in experiment [3] was -8.54% (inactive); in the experiment on KB-3-1, -15.3% (inactive).
In the case of `Oc1ccc2c3c1O[C@H]1[C@@H](O)C=C[C@H]4[C@H](C2)NCC[C@@]341`, the values for the max response (in experiment [3]; in the experiment on KB-3-1) were 8.16% (inactive) and -12.5% (inactive), respectively. For the same compound, the Potency result (in experiment [2]; in [4]; with astro) was “inactive” each time.
For the compound `CCOC(=O)C1(c2ccccc2)CCCN(C)CC1` (configuration not stated), the Potency entry in experiment [1], in experiment [2], in experiment [6], in [8], in [10] and in experiment [4] was “inactive” throughout. For the same compound, the Potency entry in the experiment with astro is “inactive”. The max response in experiment [3] was 9.62% (inactive); in the experiment with KB-3-1, -5.26% (inactive). Moreover, the call in experiment [5] and in experiment [7] was inactive. Also, the activity change, negative = inhibition in experiment [9] is -23.2%.
